Reference: PubChem BioAssay (Tox21)
“And” between values parts separate entries of the source, which are not always exact repeats. Identical values can stand only once. Records with an inconclusive call do not appear. A call without a number means that no potency is given here. More than one record can exist for a structure, and the calls need not agree. The source made the active and inactive calls. Unless noted, calls come from the whole dose curve; as a rule, active = well fitted curve in the direction sought with a large enough effect in the repeat runs; inconclusive = weak or mixed curves; inactive = no such curve, though single readings can be large; an effect the other way counts as inactive or inconclusive.

Experiments:
[1] = qHTS assay to identify small molecule antagonists of the thyroid receptor (TR) signaling pathway - cell viability counter screen (AID 743064); note: nearly all actives have a fitted effect of over 50% in size
How it was run: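 In-well cytotoxicity read by CellTiter-Fluor (30 min, 37 C) following 23.5 h exposure of GH3 cells bearing a TRE-luciferase sensor. Compounds were added alongside 1 nM (final) T3 to drive TR transactivation.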

[2] = qHTS assay to identify small molecule antagonists of the thyroid receptor (TR) signaling pathway (AID 743065); note: series mostly up to about 70 µM; nearly all actives have a fitted effect of over 55% in size
How it was run: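 Antagonism measured as loss of luciferase signal in GH3 cells stably carrying a TRE-luciferase reporter, co-treated with compound and T3 (1 nM final) for 23.5 h at 37 C. Viability was read in the same well by CellTiter-Fluor.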

[3] = tested on: thyroid hormone receptor (rat, GH3 cells); assay: qHTS assay to identify small molecule agonists of the thyroid receptor (TR) signaling pathway (AID 743066; calls by dose curve)
[4] = molecular target: Estrogen receptor (Homo sapiens) (UniProt P03372); assay: qHTS assay to identify small molecule antagonists of the estrogen receptor alpha (ER-alpha) signaling pathway (AID 743069; active = well fitted curve in the direction sought with a large enough effect in the signal ratio in the repeat runs, not every such curve was filed as active; the % refers to the signal ratio)
How it was run: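 ER-alpha-UAS-bla GripTite HEK293 line; 2% charcoal-stripped FBS overnight; plated, 4 hr 37C/5% CO2; cpd in DMSO + 17beta-estradiol, 18 hr 37C; LiveBLAzer B/G FRET substrate 2 hr RT; fluorescence intensity.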

[5] = qHTS assay to identify small molecule antagonists of the estrogen receptor alpha (ER-alpha) signaling pathway - cell viability counter screen (AID 743074; calls by dose curve;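 note: HEK293 cells carrying ER-alpha-UAS-bla reporter stimulated with 17beta-estradiol; nearly all actives have a fitted effect of over 45% in size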)
[6] = molecular target: Estrogen receptor (Homo sapiens) (UniProt P03372); assay: qHTS assay to identify small molecule agonists of the estrogen receptor alpha (ER-alpha) signaling pathway (AID 743075; calls by dose curve;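 note: HEK293 GripTite cells with ER-alpha and UAS-driven beta-lactamase reporter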)
[7] = molecular target: Estrogen receptor (Homo sapiens) (UniProt P03372); assay: qHTS assay to identify small molecule agonists of the estrogen receptor alpha (ER-alpha) signaling pathway using the BG1 cell line (AID 743079); note: nearly all actives have a fitted effect of over 20% in size
[8] = qHTS assay to identify small molecule antagonists of the estrogen receptor alpha (ER-alpha) signaling pathway using the BG1 cell line (AID 743080; calls by dose curve;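 note: BG1 cells stimulated with 17beta-estradiol alongside compound; series mostly up to about 70 µM; nearly all actives have a fitted effect of over 25% in size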)
How it was run: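 Luciferase inhibition measured with ONE-Glo after 30 min at RT in BG1Luc4E2 cells given test compounds and 17beta-estradiol for 21.5 h at 37 C; CellTiter-Fluor viability read in the same wells beforehand.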

[9] = qHTS assay to identify small molecule antagonists of the estrogen receptor alpha (ER-alpha) signaling pathway using the BG1 cell line - cell viability counter screen (AID 743081);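 note: compound given together with 17beta-estradiol as the ER stimulus; series mostly up to about 70 µM; nearly all actives have a fitted effect of over 45% in size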
Aromatase (Homo sapiens) = Aromatase (Homo sapiens) (UniProt P11511); assay: qHTS assay to identify aromatase inhibitors (AID 743083); note: series mostly up to about 70 µM; nearly all actives have a fitted effect of over 55% in size
[10] = qHTS assay to identify aromatase inhibitors - cell viability counter screen (AID 743084);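 note: cells stimulated with testosterone during compound exposure; nearly all actives have a fitted effect of over 55% in size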
[11] = qHTS assay to identify small molecule that activate the aryl hydrocarbon receptor (AhR) signaling pathway - cell viability counter screen (AID 743086);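 note: HepG2 liver cells carrying the AhR DRE luciferase reporter; series mostly up to about 70 µM; nearly all actives have a fitted effect of over 45% in size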
How it was run: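 Cytotoxicity counter screen: CellTiter-Fluor signal (30 min, 37 C) in 4000 HepG2 cells/well carrying the DRE-luciferase reporter, following 24 h compound exposure at 37 C.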

[12] = molecular target: Peroxisome proliferator-activated receptor gamma (Homo sapiens) (UniProt P37231); assay: qHTS assay to identify small molecule agonists of the peroxisome proliferator-activated receptor gamma (PPARg) signaling pathway (AID 743094; active = well fitted activation curve with a large enough effect in the signal ratio in the repeat runs, not every such curve was filed as active; the % refers to the signal ratio)
How it was run: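 Quantitative HTS agonist mode: stable HEK293H line with UAS-beta-lactamase reporter under PPARg control, 17 h compound exposure at 37C, fluorescence after 1 h FRET substrate loading at room temperature.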

[13] = molecular target: Peroxisome proliferator-activated receptor gamma (Homo sapiens) (UniProt P37231); assay: qHTS assay to identify small molecule antagonists of the peroxisome proliferator-activated receptor gamma (PPARg) signaling pathway (AID 743191; calls by dose curve; note: series mostly up to about 63 µM; nearly all actives have a fitted effect of over 30% in size)
How it was run: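 Beta-lactamase reporter under UAS control in HEK293H PPARg-bla cells; compound treatment 17 h at 37C. Read-out: fluorescence intensity after 1 h room-temperature incubation with LiveBLAzer B/G FRET substrate.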

[14] = qHTS assay for small molecule agonists of the antioxidant response element (ARE) signaling pathway (AID 743202; active = well fitted activation curve with a large enough effect in the signal ratio in the repeat runs, not every such curve was filed as active; the % refers to the signal ratio; note: potency is the fitted concentration of half-maximal effect)
How it was run: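 Quantitative high-throughput format in HepG2 cells bearing an integrated ARE-beta-lactamase reporter. Compound exposure lasted 16 h at 37 C, and fluorescence was read 2 h after adding LiveBLAzer B/G substrate at room temperature.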

[15] = qHTS assay for small molecule agonists of the antioxidant response element (ARE) signaling pathway - cell viability counter screen (AID 743203; calls by dose curve; note: nearly all actives have a fitted effect of over 55% in size)
How it was run: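 Seeded at 2,000 cells/well, ARE-bla HepG2 cells were incubated 5 hrs before compound addition. After 16 hrs of treatment at 37C with 5% CO2, CellTiter-Glo reagent was added and luminescence read 30 min later.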

[16] = qHTS assay for small molecule activators of the heat shock response signaling pathway - cell viability counter screen (AID 743209); note: nearly all actives have a fitted effect of over 50% in size
How it was run: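 First, HSE-bla HeLa cells were seeded at 1500 cells/well and kept overnight at 37 C. Next, compounds were pinned in and incubated 5 h. After the FRET substrate step, CellTiter-Glo was added and luminescence read 30 min later.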

[17] = qHTS assay for small molecule activators of the heat shock response signaling pathway (AID 743210; active = well fitted activation curve with a large enough effect in the signal ratio in the repeat runs, with a control signal flat, not every such curve was filed as active; the % refers to the signal ratio;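 note: HeLa cells with beta-lactamase reporter driven by heat shock elements; series mostly up to about 63 µM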)
How it was run: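 HeLa HSE-bla cells, overnight plating; cpd in DMSO 5 h, 37 C; LiveBLAzer B/G FRET substrate 2.5 h RT; fluorescence intensity read.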

[18] = qHTS assay to identify small molecule antagonists of the peroxisome proliferator-activated receptor gamma (PPARg) signaling pathway - cell viability counter screen (AID 743194); note: nearly all actives have a fitted effect of over 55% in size
How it was run: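 Viability was measured as CellTiter-Glo luminescence in GeneBLAzer PPARg UAS-bla HEK293H cells. These cells had been exposed 17 h at 37 C to compounds together with rosiglitazone at 50 nM final, with the beta-lactamase readout taken in the same wells.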

Chain of Peroxisome proliferator-activated receptor gamma (Homo sapiens) (P37231 whole entry, looked up): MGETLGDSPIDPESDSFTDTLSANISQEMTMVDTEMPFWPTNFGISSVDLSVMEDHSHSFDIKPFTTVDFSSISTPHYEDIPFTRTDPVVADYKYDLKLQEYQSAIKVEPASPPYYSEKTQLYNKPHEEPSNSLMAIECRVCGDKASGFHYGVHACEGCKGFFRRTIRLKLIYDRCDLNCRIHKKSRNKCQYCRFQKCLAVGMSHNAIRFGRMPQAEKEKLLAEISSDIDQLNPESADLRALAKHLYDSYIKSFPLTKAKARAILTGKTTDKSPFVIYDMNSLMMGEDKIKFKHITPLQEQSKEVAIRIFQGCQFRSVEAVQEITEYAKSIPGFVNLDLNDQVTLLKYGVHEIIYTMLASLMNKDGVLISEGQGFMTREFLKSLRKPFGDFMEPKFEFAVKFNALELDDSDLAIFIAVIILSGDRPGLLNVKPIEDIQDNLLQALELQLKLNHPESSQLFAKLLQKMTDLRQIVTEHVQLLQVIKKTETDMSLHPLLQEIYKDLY
Chain of Aromatase (Homo sapiens) (P11511 whole entry, looked up): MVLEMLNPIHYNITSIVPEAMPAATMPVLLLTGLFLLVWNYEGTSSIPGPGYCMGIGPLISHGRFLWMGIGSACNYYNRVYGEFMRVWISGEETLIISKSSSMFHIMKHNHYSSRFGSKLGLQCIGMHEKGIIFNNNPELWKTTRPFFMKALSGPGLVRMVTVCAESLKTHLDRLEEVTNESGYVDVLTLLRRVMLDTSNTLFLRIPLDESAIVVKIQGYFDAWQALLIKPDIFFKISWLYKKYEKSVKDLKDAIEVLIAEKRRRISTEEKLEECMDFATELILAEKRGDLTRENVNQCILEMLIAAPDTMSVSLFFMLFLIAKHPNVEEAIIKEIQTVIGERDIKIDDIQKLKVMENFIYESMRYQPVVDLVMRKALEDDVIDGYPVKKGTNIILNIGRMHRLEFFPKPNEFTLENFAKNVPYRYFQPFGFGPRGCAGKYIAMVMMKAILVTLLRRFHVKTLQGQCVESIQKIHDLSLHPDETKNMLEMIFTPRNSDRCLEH
Chain of Estrogen receptor (Homo sapiens) (P03372 whole entry, looked up): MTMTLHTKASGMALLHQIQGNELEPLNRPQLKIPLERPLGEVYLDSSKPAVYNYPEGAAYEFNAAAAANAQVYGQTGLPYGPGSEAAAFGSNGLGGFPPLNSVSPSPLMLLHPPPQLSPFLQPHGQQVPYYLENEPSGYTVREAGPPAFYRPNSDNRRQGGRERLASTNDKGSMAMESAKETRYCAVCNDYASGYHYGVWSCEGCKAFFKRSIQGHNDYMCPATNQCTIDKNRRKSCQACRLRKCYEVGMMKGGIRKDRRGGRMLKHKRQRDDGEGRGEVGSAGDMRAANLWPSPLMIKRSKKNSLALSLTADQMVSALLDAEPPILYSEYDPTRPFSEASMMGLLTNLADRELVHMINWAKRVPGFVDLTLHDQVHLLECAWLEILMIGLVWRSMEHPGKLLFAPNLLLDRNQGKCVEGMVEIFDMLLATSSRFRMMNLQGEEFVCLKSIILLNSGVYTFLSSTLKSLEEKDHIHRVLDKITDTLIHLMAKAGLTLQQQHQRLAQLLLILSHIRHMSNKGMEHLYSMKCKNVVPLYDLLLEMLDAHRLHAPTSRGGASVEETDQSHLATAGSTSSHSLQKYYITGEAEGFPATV

| Compound | Potency [1] | Potency [2] | outcome [3] | Potency [4] | outcome [5] | Potency [6] | Potency [7] | outcome [8] | Potency [9] | Potency (Aromatase (Homo sapiens)) | Potency [10] | Potency [11] | outcome [12] | outcome [13] | Potency [14] | Potency [15] | outcome [16] | outcome [17] | outcome [18] |
| --- | --- | --- | --- | --- | --- | --- | --- | --- | --- | --- | --- | --- | --- | --- | --- | --- | --- | --- | --- |
| Cc1ccc([N+](=O)[O-])cc1S(=O)(=O)O | inactive | inactive | inactive | inactive | inactive | inactive | inactive | inactive | inactive | inactive | inactive | inactive | inactive | inactive | inactive | inactive | inactive | inactive |  |
| CC(C)CC(C)O (centres undefined) | inactive | inactive | inactive | inactive | inactive | inactive | inactive | inactive | inactive | inactive | inactive | inactive | inactive | inactive | inactive and 30.6 µM (active) | inactive | inactive | inactive | inactive |
| COCCCN | inactive | inactive | inactive | inactive | inactive | inactive | inactive | inactive | inactive | inactive | inactive | inactive | inactive |  | inactive | inactive | inactive | inactive | inactive |
| Nc1ccc(Cl)c(N)c1 | inactive | inactive | inactive |  | inactive | inactive | inactive | inactive | inactive | inactive | inactive | inactive |  |  |  | inactive | inactive | inactive |  |
